In PubChem BioAssay AID686978 (National Center for Advancing Translational Sciences (NCATS), 2013):
Values joined by “and” are separate entries in the source; they are usually repeats but may differ in a detail not shown here. Equal entries are not always repeated. Screen size: about 420,000 compounds; about 64,000 (15%) were called active. Roughly 27% stayed inconclusive and do not appear here. Calls follow the shape of the dose curve; as a rule, active = well fitted inhibition curve with a large enough effect; inconclusive = small, poorly fitted or top-dose-only effect; inactive = flat fitted curve, though single readings scatter. A selection follows. Entries that show only a call come without a potency.

test: qHTS for Inhibitors of human tyrosyl-DNA phosphodiesterase 1 (TDP1): qHTS in cells in absence of CPT; conditions: DT40 Tdp1-/- hTDP1 cells, no CPT, ATP luminescence, 48 h; activity change, negative = growth inhibition: at 46.2 µM (top of the series); also: nearly all actives have a fitted effect of over 55% in size
Outline: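 Growth of hTDP1-complemented DT40 Tdp1-knockout cells is measured by ATP luminescence after at least 48 hr compound exposure at 37 °C, with DMSO substituting for the 20 nM CPT used in the parallel screen.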
Potency is read from the fitted curve at half-maximal effect.

SMILES	Potency
COc1ccc2nc(Nc3nc(-c4cc5ccccc5oc4=O)cs3)sc2c1	11.6 µM (active)
CCCNC(=O)c1cc(C2CCCCN2S(=O)(=O)c2cn(C)cn2)on1 (stereo unspecified)	inactive
Cc1ccc(-c2ccnc3nc(Sc4ncc(C(F)(F)F)cc4Cl)nn23)cc1	inactive
Cc1cccc(C(=O)OCC(=O)Nc2sc3c(c2C#N)CCC3)c1	inactive
O=C(NN=C1CCC(=NNC(=O)c2cccnc2)CC1)c1cccnc1	inactive
Cc1cc([N+](=O)[O-])nn1Cc1ccc(F)cc1	inactive
Cc1cc(/C=N/NC(=O)c2cccnc2)c(C)n1CC(C)C	inactive
CCn1c(CC(=O)Nc2ccccc2)nnc1SCC(=O)N1CCOCC1	inactive
O=C(COC(=O)c1ccc(F)c(S(=O)(=O)N2CCOCC2)c1)NCc1ccc2c(c1)OCO2	inactive
CCCCN(CC)CCCNC(=O)CS(=O)(=O)Cc1nc(-c2cccc(OC)c2)oc1C	inactive
COC(=O)c1c(C(=O)OC)c2n(c1C)CCS2	inactive
COc1ccc(C2/C(=C(/O)c3ccc(OC(C)C)cc3)C(=O)C(=O)N2CCCN2CCOCC2)cc1 (stereo unspecified)	inactive
Nc1nnnn1/N=C/c1cccs1	inactive
Cc1ccnc2nc(C(=O)Nc3nnc(-c4ccccc4)o3)nn12	inactive
O=C(NC1CCCCC1)C1CC(=O)N(CCc2ccccc2)C1 (stereo unspecified)	inactive
O=C(O)COCC(=O)NCc1csc2ccc(Cl)cc12	inactive
CCc1ccc(CNC(=O)C2CCCN(c3nc4ccccc4o3)C2)cc1 (stereo unspecified)	inactive
Cc1ccccc1NC(=O)c1cnn(-c2ccccc2)c1NC(=O)c1ccco1	inactive
Cc1ccnc(NS(=O)(=O)c2ccc(NC(=O)c3oc4ccc(F)cc4c3C)cc2)n1	inactive
CC(=O)c1ccc(Cc2ncc(C(F)(F)F)cc2Cl)s1	inactive
Cc1ccc(C)c(S(=O)(=O)Nc2cc(C)on2)c1	inactive
COc1cccc(C(NC(C)=O)c2nc(-c3ccccc3OC)cs2)c1 (stereo unspecified)	inactive

SMILES	Potency
CN1CCN(C(=O)c2ccc(NC(=O)c3ccc(Br)o3)cc2)CC1	inactive
COc1cccc(/C=C2/SC(=S)N(CC(=O)NC3C=CS(=O)(=O)C3)C2=O)c1 (stereo unspecified)	inactive
CCN(CC)c1ccc(S(=O)(=O)N2CCOCC2)cc1NC(=O)CSc1cccc[n+]1[O-]	inactive
Cc1ccc(S(=O)(=O)N2CCN(c3ncnc4ccccc34)CC2)cc1	820 nM (active) and 1.26 µM (active)
CCOc1ccc(NC(=O)c2ccccc2NS(C)(=O)=O)cc1	18.4 µM (active)
COC(=O)c1ccccc1NC(=O)c1cc(-c2ccccc2O)no1	inactive
COc1ccc(-n2c(O)c(C=NCC(c3ccco3)N3CCCC3)c3ccccc3c2=O)cc1OC (stereo unspecified)	inactive
O=C(NCc1ccc(F)cc1)C1CCC(CNc2c(N3CCOCC3)c(=O)c2=O)CC1 (stereo unspecified)	inactive
Cc1cccc(NC(=O)CSc2nnc(CCNC(=O)OC(C)(C)C)o2)c1C	inactive
O=C(NCc1ccc(Cl)c(Cl)c1)c1cccnc1	inactive
COCCCNC(NC(=O)c1ccc(OC)cc1)C(Cl)(Cl)Cl (stereo unspecified)	inactive
O=C(O)c1ccc(OCC2CCCO2)cc1 (stereo unspecified)	inactive
Cc1ccc(CNC(=O)C2CCN(S(=O)(=O)c3ccc4nc5c(c(C(=O)O)c4c3)CC(C)CC5)CC2)cc1 (stereo unspecified)	inactive
O=C(O)c1[nH]c2ccccc2c1C(c1cccc(O)c1)c1c(C(=O)O)[nH]c2ccccc12	inactive
CCc1ccc(-c2nnn(Cc3nn[nH]n3)n2)cc1	inactive
O=C(O)CCn1c(O)c(C=C2N=c3ccccc3=N2)sc1=S	18.4 µM (active)
CCOC(=O)N1CCN(Cc2nc3cc(NC(=O)CC)ccc3n2CC)CC1	29.1 µM (active)
COc1ccc(Cc2nnc(SC)[nH]c2=O)cc1	inactive
CCN1CN(Cc2ccccc2)CNC1=S	inactive
CC(C)=CCN1CCN(Cc2cc3ccccc3[nH]2)CC1CCO (stereo unspecified)	inactive
O=C(COc1cccc(Cl)c1)NCc1ccccc1	inactive
CCCCSc1nnc2c(n1)OC=Nc1ccccc1-2	inactive

SMILES	Potency
CCC1Oc2ccccc2N(CC(=O)NCCCN2CCN(CC)CC2)C1=O (stereo unspecified)	inactive
COc1ccc(-c2noc(-c3ccc(N4CCN(c5ccccc5)CC4)c([N+](=O)[O-])c3)n2)cc1OC	7.31 µM (active)
CC(=O)N1CCN(Cc2cc(=O)oc3cc(C)ccc23)CC1	inactive
O=C(CN1CCC(O)(c2ccccc2)CC1)Nc1ccc2c(c1)OCCO2	inactive
Cc1ccsc1C(=O)OCC(=O)NCCc1ccccc1	inactive
COC(C[C@H](O)CC(=O)[C@@H](C)OCc1ccccc1)OC	inactive
O=C(CSc1nc2c(c(=O)[nH]1)CN(Cc1ccc(F)cc1)CC2)Nc1ccccc1Cl	inactive
O=C(NCCO)c1cccc(-c2cccc3nccn23)c1	inactive
Cc1cccc(OCCC(=O)Nc2cc(S(=O)(=O)N3CCCCC3)ccc2N2CCOCC2)c1	20.6 µM (active)
O=C(COC(=O)/C=C/c1ccc(Br)o1)Nc1cccc(S(=O)(=O)N2CCOCC2)c1	inactive
COCOCCn1cc(CN2CCS(=O)(=O)N(Cc3ccc(-c4ccc(OC)cc4)cc3)C(CC(C)C)C2=O)nn1 (stereo unspecified)	10.3 µM (active)
CC(C)[C@H](NC(=O)c1ccc(F)cc1)C(=O)OCC(=O)NC(=O)c1cccn1C	inactive
CCn1c(SCC(=O)Nc2ccc3c(c2)OCCO3)nnc1-c1ccncc1	inactive
CC(C)C(=O)N1CCN(CCN=CC2=C(O)CC(c3ccco3)CC2=O)CC1 (stereo unspecified)	inactive
CCOC(=O)C1CCCN(C(=O)c2ccc3c(c2)sc2nc(-c4ccc(CC)cc4)cn23)C1 (stereo unspecified)	5.17 µM (active)
CC(=O)c1c(-c2ccccc2)c2ccccc2[nH]c1=O	inactive
O=C(OCc1nnc(-c2ccccc2)o1)c1cc(=O)[nH]c2ccccc12	inactive
CCCCCCOC(=O)NCC(O)c1ccccc1 (stereo unspecified)	inactive
COc1ccc(N=Nc2c(-c3ccc(OC)cc3)[nH]oc2=O)cc1	inactive
CCOC(=O)C1CCCN(S(=O)(=O)c2ccc3c(c2)C(C)(C)C(=O)N3C)C1 (stereo unspecified)	inactive
Cc1cc(Cl)ccc1C(=O)C1CCCN(C(=O)c2nonc2C)C1 (stereo unspecified)	inactive
c1ccc2c(c1)CSc1sccc1C2=C1CCNCC1	16.4 µM (active)
